The record followed here is PubChem BioAssay (NCATS).

“And” between values parts separate entries of the source, which are not always exact repeats. Equal entries are not always repeated. Inconclusive results are not listed. More than one record can exist for a structure, and the calls need not agree. The source made the active and inactive calls. Calls follow the shape of the dose curve; as a rule, active = well fitted cell-killing curve with a large enough effect; inconclusive = small, poorly fitted or top-dose-only effect; inactive = flat fitted curve, though single readings scatter.
Potency is read from the fitted curve at half-maximal effect.

One experiment is described as follows: Cellular viability qHTS for adrenocortical cancer (ACC) cell line SW-13 (AID 1963989). Also: nearly all actives have a fitted effect of over 65% in size.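 As to activity (max response): cells grown in serum-free medium with ITS supplement; % is scaled to controls: 0 for no effect and ±100 for the full control effect.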 Conditions: SW-13 ACC cells viability, CellTiter-Glo, 48 h; activity (max response): stronger effect = lower value. The method, boiled down: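 Luminescent ATP read-out (CellTiter-Glo, 20 min at room temperature) measured metabolically competent SW-13 cells after 48 h compound treatment. Final concentrations spanned up to 46 uM; bortezomib served as positive control.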
On the technique in general: In qHTS, concentration-response curves come from the screen itself.
As for `CN1C(CCl)Nc2cc(Cl)c(S(N)(=O)=O)cc2S1(=O)=O` (configuration not stated), the activity (max response) was -4.04% (inactive).
Still for that read-out and setting: the value for `COc1ccc(C(=O)NCc2ccc(OCCN(C)C)cc2)cc1OC` was 1.66% (inactive).
For the compound `OCCN1CCN(CCCN2c3ccccc3Sc3ccc(Cl)cc32)CC1`, the Potency was 6.51 µM (active).
In the case of `CSc1ccc2c(c1)N(CCC1CCCCN1C)c1ccccc1S2` (configuration not stated), the Potency is 16.4 µM (active).
For `COc1ccc(CNc2nc(N(CCO)CCO)nc3c2ncn3C(C)C)cc1`, the Potency was 8.91 µM (active).
As for `CC(C)n1nc(-c2cc3cc(O)ccc3[nH]2)c2c(N)ncnc21`, the Potency is 5.8 µM (active) and 14.1 µM (active).
As to `COc1ccccc1OCC(O)CO` (configuration not stated), the activity (max response) was 13.4% (inactive).
Same read-out and setting: the value for `COc1cc(Cc2cnc(N)nc2N)cc(OC)c1OC` was -3.43% (inactive); that for `COc1ccc2nc3n[nH]c(C)c3c(NCCOCCO)c2c1` was 0.542% (inactive); that for `CCCNC(C)(C)COC(=O)c1ccccc1` was -2.6% (inactive).
On the same count and under the same terms, the value for `CCN(c1cc(C#CCN2CCOCC2)cc(C(=O)NCc2c(C)cc(C)[nH]c2=O)c1C)C1CCC(N(C)CCOC)CC1` (configuration not stated) was 7.49% (inactive); that for `CCN(CC)CCOC(=O)c1ccc(N)cc1` was 7.42% (inactive).
Still for that read-out and setting: in the case of `C[C@@H]1CCN(C(=O)[C@H](CCCN=C(N)N)NS(=O)(=O)c2cccc3c2NC[C@H](C)C3)[C@@H](C(=O)O)C1` it was 1.57% (inactive).
For `CC[C@]12C=CCN3CC[C@@]4(c5cc([C@@]6(C(=O)OC)C[C@H]7C[C@@H](C(C)(F)F)CN(Cc8c6[nH]c6ccccc86)C7)c(OC)cc5N(C)[C@H]4[C@@](O)(C(=O)OC)[C@@H]1OC(C)=O)[C@@H]32`, the Potency is 0.123 µM (active).
Regarding `C[C@@H]1CC(=O)Nc2cccc(-c3ccc4c(c3)c(-c3cnn(C)c3)nn4C)c2N1`, the activity (max response) was -3.66% (inactive).
With `CC(COc1ccccc1)NN` (configuration not stated), the activity (max response) was 12.2% (inactive).
Take `CCCC1(CCC)CCC2(CCN(CCCN(CC)CC)C2)CC1`: the Potency is 3.55 µM (active).

Another experiment in a line: Cellular viability qHTS for adrenocortical cancer (ACC) cell line NCI-H295R (AID 1963990). Also: nearly all actives have a fitted effect of over 60% in size.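 As to activity change, negative = viability loss: 0% = DMSO only wells and -100% = full killing with cytotoxic reference compound.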 Conditions: CellTiter-Glo ATP luminescence, 48 h; series mostly up to 46.1 µM; activity change, negative = viability loss: at the top concentration. The essentials: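 IC50 and maximal efficacy derive from four-parameter logistic modelling of titration curves, with reads scaled between DMSO-only wells (0%) and doxorubicin hydrochloride (100% inhibition). Compounds spanned up to 46 uM over 48 h.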
Regarding `CCCCOc1cc(C(=O)OCCN(CC)CC)ccc1N`, the “activity change, negative = viability loss” value is -19.5% (inactive).
The same measure, in the same setting: the value for `O=C(CCCl)NCCc1ccccc1` was -7.26% (inactive); that for `CC1(C)S[C@@H]2[C@H](NC(=O)Cc3ccccc3)C(=O)N2[C@H]1C(=O)O` (tested in a mixture with another compound) was -18.5% (inactive).
As to `O=C1CC2(CCCC2)CC(=O)N1CCNCC1COc2ccccc2O1` (configuration not stated), the “activity change, negative = viability loss” value was -9.24% (inactive).
For the compound `Clc1cc(Cl)cc(CNc2ncncc2-c2ccc3c(c2)OCO3)c1`, the Potency is 3.55 µM (active).
On the same count and under the same terms, in the case of `COc1ccc(CCN2CCC(Nc3nc4ccccc4n3Cc3ccc(F)cc3)CC2)cc1` it was 14.6 µM (active).
Turning to `O=C(CO)[C@@H](O)[C@H](O)[C@@H](O)CO`, the “activity change, negative = viability loss” value is -2.94% (inactive).
On to `Cc1cc(O)cc2c1[C@]1(C)CC[C@H]3C(C)(C)CCC[C@]3(C)[C@H]1C2`, for which the activity change, negative = viability loss was -10.2% [at 3.81 µM] (inactive).
As for `NC(=O)c1ncn([C@@H]2O[C@H](CO)[C@@H](O)[C@H]2O)c1O`, the Potency result was “inactive”.
Consider `O=C1OC(CN2CCOCC2)CN1/N=C/c1ccc([N+](=O)[O-])o1` (configuration not stated), for which the Potency was 16.4 µM (active).
As for `CC[C@H](CC[C@@H](C)[C@H]1CC[C@H]2[C@@H]3CC=C4C[C@@H](O)CC[C@]4(C)[C@H]3CC[C@]12C)C(C)C`, the “activity change, negative = viability loss” value was -11.6% (inactive).
On the same count and under the same terms, the value for `CC(C)NCCCC1(C(N)=O)c2ccccc2-c2ccccc21` was -3.01% (inactive).
Regarding `CN(C)CCNC(=O)NC[C@H]1CC[C@@H]2[C@H](O1)c1cc(C(F)(F)F)ccc1N[C@H]2c1ccccc1`, the Potency is 0.891 µM (active).
Take `COc1ccc([C@@H]2Sc3ccccc3N(CCN(C)C)C(=O)[C@@H]2OC(C)=O)cc1`: the Potency result is “inactive”.
As for `CC(C)COCC(CN(Cc1ccccc1)c1ccccc1)N1CCCC1` (configuration not stated), the Potency was 15.8 µM (active).
On the same count and under the same terms, in the case of `Cc1ccc(S(=O)(=O)Cc2nc(-c3ccc(C(=O)NCc4cccnc4)cc3)oc2C)cc1` it was 0.0501 µM (active).
On the same count and under the same terms, the value for `CC/C=C(\C(=O)N[C@@H]1C(=O)N2C(C(=O)OCOC(=O)C(C)(C)C)=C(COC(N)=O)CS[C@H]12)c1csc(N)n1` was “inactive”.
As to `CCN(CC)CCCC(C)Nc1c2ccc(Cl)cc2nc2ccc(OC)cc12` (configuration not stated), the Potency is 14.1 µM (active).
Take `COc1cc(C(=O)O)ccc1NC(=O)[C@@H]1N[C@@H](CC(C)(C)C)[C@](C#N)(c2ccc(Cl)cc2F)[C@H]1c1cccc(Cl)c1F`: the “activity change, negative = viability loss” value was -3.36% (inactive).
With `CC(=O)OCC1=C(C(=O)O)N2C(=O)[C@@H](NC(=O)Cc3cccs3)[C@H]2SC1`, the “activity change, negative = viability loss” value is -6.48% (inactive).
On to `CC[C@]1(O)C[C@@H]2CN(CCc3c([nH]c4ccccc34)[C@@](C(=O)OC)(c3cc4c(cc3OC)N(C)[C@H]3[C@@](O)(C(=O)OC)[C@H](OC(C)=O)[C@]5(CC)C=CCN6CC[C@]43[C@@H]65)C2)C1`, for which the Potency was 116 nM (active) and 291 nM (active).
As for `Cc1c[nH]c2ncnc(N3CCC(CN)(C(=O)Nc4cccc(OC(=O)N(C)C)c4)CC3)c12`, the Potency entry is “inactive and 22.4 µM (active)”.
In the case of `Cc1cnc(NC(=O)c2cc(Oc3cnc(C(=O)N(C)C)nc3)c3cc(C)oc3c2)cn1`, the “activity change, negative = viability loss” value is -25.3% (inactive).
`CN1C(CCl)Nc2cc(Cl)c(S(N)(=O)=O)cc2S1(=O)=O` (configuration not stated): the “activity change, negative = viability loss” value is 7.94% (inactive).
As for `COc1ccc(C(=O)NCc2ccc(OCCN(C)C)cc2)cc1OC`, the “activity change, negative = viability loss” value was -1% (inactive).
Consider `OCCN1CCN(CCCN2c3ccccc3Sc3ccc(Cl)cc32)CC1`, for which the Potency was 2.59 µM (active).
Still for that read-out and setting: in the case of `CSc1ccc2c(c1)N(CCC1CCCCN1C)c1ccccc1S2` (configuration not stated) it was 4.61 µM (active); in that of `COc1ccc(CNc2nc(N(CCO)CCO)nc3c2ncn3C(C)C)cc1`, 15.8 µM (active).
Turning to `CC(C)n1nc(-c2cc3cc(O)ccc3[nH]2)c2c(N)ncnc21`, the Potency was 2.31 µM (active) and 10 µM (active).
In the case of `COc1ccccc1OCC(O)CO` (configuration not stated), the “activity change, negative = viability loss” value is -4.32% (inactive).
`COc1cc(Cc2cnc(N)nc2N)cc(OC)c1OC`: the “activity change, negative = viability loss” value was -10.7% (inactive).
On to `COc1ccc2nc3n[nH]c(C)c3c(NCCOCCO)c2c1`, for which the “activity change, negative = viability loss” value was -20.9% (inactive).
With `CCCNC(C)(C)COC(=O)c1ccccc1`, the “activity change, negative = viability loss” value is -11.2% (inactive).
Turning to `CCN(c1cc(C#CCN2CCOCC2)cc(C(=O)NCc2c(C)cc(C)[nH]c2=O)c1C)C1CCC(N(C)CCOC)CC1` (configuration not stated), the “activity change, negative = viability loss” value is -5.85% (inactive).
`CCN(CC)CCOC(=O)c1ccc(N)cc1`: the “activity change, negative = viability loss” value was 7.14% (inactive).
`C[C@@H]1CCN(C(=O)[C@H](CCCN=C(N)N)NS(=O)(=O)c2cccc3c2NC[C@H](C)C3)[C@@H](C(=O)O)C1`: the “activity change, negative = viability loss” value is -10.7% (inactive).
For the compound `CC[C@]12C=CCN3CC[C@@]4(c5cc([C@@]6(C(=O)OC)C[C@H]7C[C@@H](C(C)(F)F)CN(Cc8c6[nH]c6ccccc86)C7)c(OC)cc5N(C)[C@H]4[C@@](O)(C(=O)OC)[C@@H]1OC(C)=O)[C@@H]32`, the Potency is 0.548 µM (active).
Turning to `C[C@@H]1CC(=O)Nc2cccc(-c3ccc4c(c3)c(-c3cnn(C)c3)nn4C)c2N1`, the “activity change, negative = viability loss” value is 16.2% (inactive).
Take `CC(COc1ccccc1)NN` (configuration not stated): the “activity change, negative = viability loss” value is 0.72% (inactive).
With `CCCC1(CCC)CCC2(CCN(CCCN(CC)CC)C2)CC1`, the Potency is 6.31 µM (active).
